From PMC5540273 (PLoS ONE, 2017)

Columns and labels:
Details in all cases: concentration: 1 μM, replicates: in singlicate; n = 1
ALK = system: ALK
AMPK-alpha1 = system: T1, AMPK-alpha1
T1 construct: gene PRKAA1

AMPK-alpha2 = system: T2, AMPK-alpha2
T2 construct: gene PRKAA2

ANKK1 = system: ANKK1
ARK5 = system: T3, ARK5
T3 construct: gene NUAK1

ASK1 = system: T4, ASK1
T4 construct: gene MAP3K5

ASK2 = system: T5, ASK2
T5 construct: gene MAP3K6

AURKA = system: AURKA
AURKB = system: AURKB
AURKC = system: AURKC
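Note: KINOMEscan kinase panel screen.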

Row | Compound | %Inh (ALK) | %Inh (AMPK-alpha1) | %Inh (AMPK-alpha2) | %Inh (ANKK1) | %Inh (ARK5) | %Inh (ASK1) | %Inh (ASK2) | %Inh (AURKA) | %Inh (AURKB) | %Inh (AURKC)
1 | CCn1c(-c2nonc2N)nc2ccccc21 [SB-693162/GW549034] | 0% | 7% | 0% | 51% | 3% | 16% | 2% | 27% | 37% | 0%
2 | Cc1cccc(-c2nc(Nc3ccc4c(cnn4C)c3)c3ccccc3n2)n1 [GW876731] | 0% | 0% | 17% | 16% | 5% | 0% | 10% | 24% | 6% | 0%
3 | COc1cccc(C2=C(Nc3cccc(C(=O)O)c3)C(=O)NC2=O)c1 [SB-390770] | 0% | 45% | 16% | 70% | 0% | 5% | 4% | 21% | 31% | 14%
4 | O=C(Nc1n[nH]c2cc(-c3ccccc3F)ccc12)C1CC1 [SB-733371] | 0% | 0% | 0% | 10% | 0% | 0% | 0% | 16% | 51% | 46%
5 | CCC(=O)c1c(-c2ccccc2)c2cc(Cl)ccc2c(=O)n1Cc1cc(S(C)(=O)=O)n(CC(F)F)n1 | 0% | 0% | 8% | 0% | 5% | 0% | 0% | 0% | 11% | 0%
6 | CN1C(=O)C(Nc2cc(Cl)c(O)c(Cl)c2)=C(c2ccc(Cl)cc2)C1=O [SB-404321] | 48% | 0% | 0% | 0% | 0% | 0% | 0% | 0% | 14% | 0%
7 | CCS(=O)c1ccc(-c2coc3ccc(-c4nnc(C)o4)cc23)cc1 (centres unmarked) | 5% | 26% | 1% | 30% | 0% | 0% | 0% | 16% | 1% | 0%
8 | CC(C)(C)c1ccc(C(=O)Nc2cn3cc(-c4ccccc4)ccc3n2)cc1 | 0% | 0% | 0% | 0% | 13% | 40% | 0% | 48% | 51% | 0%
9 | COc1cccc(-n2cnc3c(N)ncnc32)c1 [SKF-97416] | 56% | 2% | 15% | 14% | 0% | 4% | 35% | 0% | 31% | 5%
10 | CCC(=O)c1c(-c2ccccc2)c2cc(Cl)ccc2c(=O)n1Cc1ccc(C(=O)O)cc1 | 0% | 0% | 0% | 0% | 6% | 0% | 0% | 0% | 19% | 0%
11 | CCC(=O)c1c(-c2ccccc2)c2cc(Cl)ccc2c(=O)n1Cc1cc(C(=O)NC2CC2)n(C)n1 | 32% | 22% | 5% | 0% | 0% | 0% | 0% | 22% | 26% | 0%
12 | CN1C(=O)C(Nc2ccccc2)=C(c2ccccc2)C1=O [SB-300079] | 7% | 0% | 1% | 15% | 0% | 0% | 0% | 0% | 21% | 0%
13 | O=C(Nc1n[nH]c2nc(-c3ccccc3)c(Cl)cc12)C1CC1 [SB-734909] | 15% | 0% | 10% | 19% | 1% | 0% | 21% | 28% | 33% | 25%
14 | O=C(NCc1cccs1)c1cc(C(=O)c2c(Cl)cccc2Cl)c[nH]1 [GW823670] | 0% | 8% | 0% | 0% | 0% | 19% | 0% | 0% | 9% | 1%
15 | O=C1NC(=O)C(c2ccccc2)=C1Nc1cccc(O)c1 [SB-390534] | 0% | 0% | 0% | 0% | 0% | 0% | 4% | 12% | 35% | 0%
16 | COc1ccc(-c2coc3ccc(-c4nnc(SCc5cccc(C#N)c5)o4)cc23)cc1 | 0% | 7% | 0% | 19% | 16% | 9% | 6% | 22% | 12% | 0%
17 | Fc1cccc(CSc2nnc(-c3ccc4c(c3)CCO4)o2)c1 | 79% | 13% | 17% | 35% | 11% | 11% | 22% | 9% | 20% | 0%
